# Data from PubChem BioAssay (Tox21).
# Where “and” joins values, the source holds several entries; their conditions need not be identical. Equal values may be shown once. Results filed as inconclusive are left out. A call without a number means that no potency is given here. A structure can be active in one record and inactive in another. Calls of active or inactive are those of the source. Calls follow the shape of the dose curve; as a rule, active = well fitted curve in the direction sought with a large enough effect in the repeat runs; inconclusive = weak or mixed curves; inactive = no such curve, though single readings can be large; an effect the other way counts as inactive or inconclusive.
# Test system: not listed separately
# Experiment: qHTS assay to identify aromatase inhibitors - cell viability counter screen (AID 743084);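 also: cells stimulated with testosterone during compound exposure; nearly all actives have a fitted effect of over 55% in size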; also: potency is read from the fitted curve at half-maximal effect
# Conditions: MCF-7 aro ERE viability, CellTiter-Fluor, 24 h; series mostly up to 70.3 µM
Structure (SMILES),Potency,"activity change, negative = cytotoxicity"
O=c1cc(CO)occ1O,inactive,–
NS(=O)(=O)c1cc(C(=O)O)cc(N2CCCC2)c1Oc1ccccc1,inactive,–
CCOC(C)(C)C,inactive,–
C=CCCCCCCCCC=O,inactive,–
O=C(O)CCCl,inactive,–
NC(CSCC(=O)O)C(=O)O (stereo unspecified),inactive,–
CC(=O)c1ccccc1O,inactive,–
CC(=O)N(CC(O)CO)c1c(I)c(C(=O)NCCO)c(I)c(C(=O)NCC(O)CO)c1I (stereo unspecified),inactive,–
Cc1ccc(=O)n(-c2ccccc2)c1,inactive,–
COC(=O)c1c(Cl)c(Cl)c(C(=O)OC)c(Cl)c1Cl,inactive,–
COC(=O)NN,inactive,–
CC(C)(O)C#CC(C)(C)O,inactive,–
OCCCC1CCCCC1,inactive,–
CC1=CC(C)C(C=O)CC1 (stereo unspecified),inactive,–
N[C@H](C(=O)O)c1ccc(O)cc1,inactive,–
CO/N=C(/C(=O)N[C@@H]1C(=O)N2C(C(=O)OCOC(=O)C(C)(C)C)=C(C)CS[C@H]12)c1csc(N)n1,inactive,–
COc1ccc2c(c1)c(CC(=O)OCC(=O)O)c(C)n2C(=O)c1ccc(Cl)cc1,inactive,–
CCO/C([O-])=N/c1c[n+](N2CCOCC2)no1,inactive,–
COC(=O)[C@@H](N)Cc1ccc(O)c(O)c1,26.6 µM (active),–
O=S(O)CO,inactive,–
ClC(Cl)(Br)Br,inactive,–
COC(=O)C1=C(C)NC(C)=C(C(=O)OC)C1c1ccccc1[N+](=O)[O-],inactive and 54.5 µM (active),–
CCCCNC(=O)NCCCC,inactive,–
CCC(C)S (stereo unspecified),–,-1.89% [at 3.79 µM] (inactive)
N#Cc1ccc(C2CCCc3cncn32)cc1 (stereo unspecified),inactive,–
CCCCOCCOCCOCc1cc2c(cc1CCC)OCO2,inactive,–
CC(C)(CC(=O)O)C(=O)O,inactive,–
CN1CCC(=C2c3ccccc3CC(=O)c3sccc32)CC1,inactive,–

# Target: Aryl hydrocarbon receptor (Homo sapiens) (UniProt P35869)
# Experiment: qHTS assay to identify small molecule that activate the aryl hydrocarbon receptor (AhR) signaling pathway (AID 743085); also: nearly all actives have a fitted effect of over 15% in size; also: potency is read from the fitted curve at half-maximal effect;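 as to activation: HG2L7.5c1 human HepG2 liver cells with stably integrated DRE-driven firefly reporter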
# Conditions: HepG2 AhR-luc (HG2L7.5c1), luciferase, 24 h; series mostly up to 70.3 µM
# How it was run: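 HepG2 cells stably carrying a 20-DRE firefly luciferase reporter (HG2L7.5c1) treated with compound for 24 hr at 37C. Luciferase read by ONE-Glo luminescence, with CellTiter-Fluor viability read first.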
# Aryl hydrocarbon receptor (Homo sapiens), sequence (P35869 whole entry, looked up): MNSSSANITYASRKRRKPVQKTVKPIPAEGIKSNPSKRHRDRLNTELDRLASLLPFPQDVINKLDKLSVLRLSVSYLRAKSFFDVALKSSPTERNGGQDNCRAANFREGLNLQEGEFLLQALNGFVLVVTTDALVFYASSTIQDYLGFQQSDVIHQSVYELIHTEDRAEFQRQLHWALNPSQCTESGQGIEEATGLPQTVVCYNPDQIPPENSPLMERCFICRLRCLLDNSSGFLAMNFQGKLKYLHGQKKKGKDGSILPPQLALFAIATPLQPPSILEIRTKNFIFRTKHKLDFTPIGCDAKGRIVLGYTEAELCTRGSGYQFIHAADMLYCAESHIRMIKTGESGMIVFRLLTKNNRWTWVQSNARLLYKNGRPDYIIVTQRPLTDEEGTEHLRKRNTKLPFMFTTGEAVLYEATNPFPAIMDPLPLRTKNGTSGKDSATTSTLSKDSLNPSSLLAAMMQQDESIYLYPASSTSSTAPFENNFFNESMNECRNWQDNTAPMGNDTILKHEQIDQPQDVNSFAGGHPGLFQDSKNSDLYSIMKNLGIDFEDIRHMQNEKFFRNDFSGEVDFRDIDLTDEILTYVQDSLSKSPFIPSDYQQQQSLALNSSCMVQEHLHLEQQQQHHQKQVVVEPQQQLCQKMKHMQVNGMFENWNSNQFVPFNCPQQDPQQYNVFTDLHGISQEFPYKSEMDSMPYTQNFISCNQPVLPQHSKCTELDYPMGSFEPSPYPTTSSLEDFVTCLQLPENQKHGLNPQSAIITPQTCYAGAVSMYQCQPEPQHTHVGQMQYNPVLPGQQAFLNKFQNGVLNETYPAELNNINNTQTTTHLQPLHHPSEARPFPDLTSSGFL
Structure (SMILES),Potency,activation
COc1ccc(CCN(C)CCCC(C#N)(c2cc(OC)c(OC)c(OC)c2)C(C)C)cc1OC (stereo unspecified),inactive,–
O=c1cc(CO)occ1O,inactive,–
NS(=O)(=O)c1cc(C(=O)O)cc(N2CCCC2)c1Oc1ccccc1,inactive,–
CCOC(C)(C)C,inactive,–
C=CCCCCCCCCC=O,inactive,–
O=C(O)CCCl,inactive,–
NC(CSCC(=O)O)C(=O)O (stereo unspecified),inactive,–
CC(=O)c1ccccc1O,inactive,–
CC(=O)N(CC(O)CO)c1c(I)c(C(=O)NCCO)c(I)c(C(=O)NCC(O)CO)c1I (stereo unspecified),inactive,–
Cc1ccc(=O)n(-c2ccccc2)c1,inactive,–
COC(=O)c1c(Cl)c(Cl)c(C(=O)OC)c(Cl)c1Cl,inactive and 48.6 µM (active),–
COC(=O)NN,inactive,–
CC(C)(O)C#CC(C)(C)O,inactive,–
OCCCC1CCCCC1,inactive,–
CC1=CC(C)C(C=O)CC1 (stereo unspecified),inactive,–
N[C@H](C(=O)O)c1ccc(O)cc1,inactive,–
CO/N=C(/C(=O)N[C@@H]1C(=O)N2C(C(=O)OCOC(=O)C(C)(C)C)=C(C)CS[C@H]12)c1csc(N)n1,inactive,–
COc1ccc2c(c1)c(CC(=O)OCC(=O)O)c(C)n2C(=O)c1ccc(Cl)cc1,inactive,–
CCO/C([O-])=N/c1c[n+](N2CCOCC2)no1,inactive,–
CCCCCCCCS(=O)(=O)Cl,inactive,–
COC(=O)[C@@H](N)Cc1ccc(O)c(O)c1,26.6 µM (active),–
O=S(O)CO,inactive,–
ClC(Cl)(Br)Br,inactive,–
CCCCNC(=O)NCCCC,inactive,–
CCC(C)S (stereo unspecified),–,2.05% [at 3.79 µM] (inactive)
N#Cc1ccc(C2CCCc3cncn32)cc1 (stereo unspecified),inactive,–
CCCCOCCOCCOCc1cc2c(cc1CCC)OCO2,inactive and 18 µM (active),–
CC(C)(CC(=O)O)C(=O)O,inactive,–
CN1CCC(=C2c3ccccc3CC(=O)c3sccc32)CC1,inactive,–

# Test system: not listed separately
# Experiment: qHTS assay to identify small molecule that activate the aryl hydrocarbon receptor (AhR) signaling pathway - cell viability counter screen (AID 743086);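 also: HepG2 liver cells carrying the AhR DRE luciferase reporter; nearly all actives have a fitted effect of over 45% in size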
# Conditions: HepG2-AhR-luc viability, CellTiter-Fluor, 24 h; series mostly up to 70.3 µM
# How it was run: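 Cytotoxicity counter screen: CellTiter-Fluor signal (30 min, 37 C) in 4000 HepG2 cells/well carrying the DRE-luciferase reporter, following 24 h compound exposure at 37 C.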
Structure (SMILES),Potency,"viability change, negative = cytotoxic"
COc1ccc(CCN(C)CCCC(C#N)(c2cc(OC)c(OC)c(OC)c2)C(C)C)cc1OC (stereo unspecified),inactive,–
O=c1cc(CO)occ1O,inactive,–
NS(=O)(=O)c1cc(C(=O)O)cc(N2CCCC2)c1Oc1ccccc1,inactive,–
CCOC(C)(C)C,inactive,–
C=CCCCCCCCCC=O,inactive,–
NC(=O)c1cn(Cc2c(F)cccc2F)nn1,inactive,–
O=C(O)CCCl,inactive,–
NC(CSCC(=O)O)C(=O)O (stereo unspecified),inactive,–
CC(=O)c1ccccc1O,inactive,–
COC(=O)CCSCCC(=O)OC,inactive,–
CC(=O)N(CC(O)CO)c1c(I)c(C(=O)NCCO)c(I)c(C(=O)NCC(O)CO)c1I (stereo unspecified),inactive,–
Cc1[nH]c(=O)c(C#N)cc1-c1ccc2nccn2c1,inactive,–
C=CCOCC(CC)(CO)COCC=C,inactive,–
Cc1ccc(=O)n(-c2ccccc2)c1,inactive,–
COC(=O)c1c(Cl)c(Cl)c(C(=O)OC)c(Cl)c1Cl,inactive,–
COC(=O)NN,inactive,–
CC(C)(O)C#CC(C)(C)O,inactive,–

Structure (SMILES),Potency,"viability change, negative = cytotoxic"
OCCCC1CCCCC1,inactive,–
CC1=CC(C)C(C=O)CC1 (stereo unspecified),inactive,–
N[C@H](C(=O)O)c1ccc(O)cc1,inactive,–
CO/N=C(/C(=O)N[C@@H]1C(=O)N2C(C(=O)OCOC(=O)C(C)(C)C)=C(C)CS[C@H]12)c1csc(N)n1,inactive,–
COc1ccc2c(c1)c(CC(=O)OCC(=O)O)c(C)n2C(=O)c1ccc(Cl)cc1,inactive,–
CCO/C([O-])=N/c1c[n+](N2CCOCC2)no1,inactive,–
CCCCCCCCS(=O)(=O)Cl,inactive,–
O=S(O)CO,inactive,–
ClC(Cl)(Br)Br,inactive,–
CC(C)NCC(O)c1ccc(NS(C)(=O)=O)cc1 (stereo unspecified),inactive,–
COC(=O)C1=C(C)NC(C)=C(C(=O)OC)C1c1ccccc1[N+](=O)[O-],inactive,–
CCCCNC(=O)NCCCC,inactive,–
CCC(C)S (stereo unspecified),–,-4.09% [at 3.79 µM] (inactive)
N#Cc1ccc(C2CCCc3cncn32)cc1 (stereo unspecified),inactive,–
CCCCOCCOCCOCc1cc2c(cc1CCC)OCO2,inactive,–
CC(C)(CC(=O)O)C(=O)O,inactive,–
CN1CCC(=C2c3ccccc3CC(=O)c3sccc32)CC1,inactive,–
